USP30 inh: inhibitors of human USP30 deubiquitinase; Q70CQ3; purified USP30, Ub-rhodamine cleavage fluorescence; inhibition, % at 25 µM; 47,000 compounds, 5.3% hits
USP28 block: human USP28 deubiquitinase inhibition | Q96RU2 | purified USP28, Ub-rhodamine cleavage fluorescence, 30 min | inhibition, % at 25 µM | 47,000 compounds, 3% hits | AID 1645857
An asterisk follows results filed as active; i = inactive. Sampled rows, rich in hits. Any-hit rate of the full collection: about 7%. No stated cut-off is given here; in the data, active means inhibition above about 30%; inactive means the rest.

SMILES | USP30 inh | USP28 block
O=C(Nc1ccncc1NC(=O)c1cccc(C(F)(F)F)c1)c1cccc(C(F)(F)F)c1 | 6.0 | -3.8
Cc1cc(=O)n2c(n1)NC(N1CCOCC1)=NC2c1ccccc1 (stereo not given) | -3.1 | 4.1
O=C(Nc1ccc2c(c1)N(C(=O)C1CCCC1)CC2)c1c(F)cccc1F | 24.1 | 92.8*
NS(=O)(=O)c1ccc(NC(=O)Cn2cnc3cc([N+](=O)[O-])ccc3c2=O)cc1 | 19.9 | 41.1*
CC(=O)N[C@@H]1C[C@H](c2c(F)cccc2F)O[C@@H]2CCCC[C@@H]12 | -4.7 | -7.3
COc1ccc(C(=O)Nc2ccc(N3CCCC3=O)c(C)c2)cc1OC | -8.7 | -9.4
O=C(c1cnc(-c2ccccc2)nc1-c1ccccc1)N1CCN(c2cccc(C(F)(F)F)c2)CC1 | 2.6 | -0.8
c1ccc(CN(Cc2ccccc2)c2c3c(nc4ncnn24)CCC3)cc1 | 38.6* | 22.9
COc1cccc(NC(=O)CSc2cc(C)c3cc(S(=O)(=O)N(C)C)ccc3n2)c1 | -60.7 | -12.3
Cc1cc(OCC(=O)Nc2ccc(C#N)cc2)nc(-c2ccc(F)cc2)n1 | 28.5 | 11.7
Cc1ccccc1NC(=O)Cn1c(=O)c2c(ncn2C2CCCC2)n(Cc2ccccc2)c1=O | -5.5 | 4.5
CN(Cc1ccccc1F)C(=O)c1nc(-c2ccccc2)n(-c2ccccc2)n1 | 46.8* | 21.0
O=S(=O)(NC1CCN(c2ncnc3c2CCC3)C1)c1cccnc1 (stereo not given) | -18.8 | -8.1
CC1CCN(C(=O)c2cn(-c3cc(N4CCC(C)CC4)ncn3)cn2)CC1 | 28.1 | 70.8*
Cc1cc(Nc2cnccn2)cc(C2CCCN(C(=O)c3c(C)cc(C)n(C)c3=O)C2)n1 (stereo not given) | 17.5 | 8.9
CCc1cc(C(=O)N2CCCCC2)nc2cc(-c3ccccn3)nn12 | -18.3 | -14.6
O=C(Nc1ccc2c(c1)OCO2)c1cncc(NS(=O)(=O)c2ccc3c(c2)OCCO3)c1 | -281.6 | -47.1
CC(Nc1ncnc2sccc12)c1ccccn1 (stereo not given) | -18.8 | -0.1
O=C(COC(=O)c1n[nH]c2ccccc12)Nc1ccc(N2CCCCC2)cc1 | 38.5* | 24.8
O=C(c1c(F)cccc1F)N1CCN(C(=O)c2cnn3ccccc23)CC1 | 30.6* | 14.1
COc1cc(CNC(=O)c2nc3n(n2)-c2ccccc2S(=O)(=O)N3)cc(OC)c1OC | 2.0 | 0.8
COc1ccc(S(=O)(=O)n2c(SCC(=O)Nc3ccc(Oc4ccccc4)cc3)nc3ccccc32)cc1 | -71.5 | 45.0*
Cn1cnnc1Sc1ncnc(N)c1[N+](=O)[O-] | 33.5* | 8.8
COc1ccc(S(=O)(=O)N(C)C)cc1NC(=O)CN1CCc2sccc2C1C1CC1 (stereo not given) | 5.1 | -0.1
Cc1c(Cl)cccc1S(=O)(=O)N1CCC2(CC1)CC2c1nc(-c2cccnc2)no1 (stereo not given) | 34.7* | 7.4
SMILES | USP30 inh | USP28 block
COc1ccc(C(=O)CSc2nnc(COc3c(C)cccc3C)n2C)cc1OC | 9.7 | -0.5
CS(=O)(=O)c1ccc2nc(N(Cc3ccccc3)C(=O)c3ccc4ncsc4c3)sc2c1 | 9.9 | 0.4
O=C1[C@@H]2Cc3ccccc3CN2C(=O)N1c1ccccc1[N+](=O)[O-] | 16.0 | 11.1
O=C(CCCn1c(=O)c2ccccc2n(CC(=O)NCc2ccccc2Cl)c1=O)NCc1ccc2c(c1)OCO2 | 66.3* | 32.6*
CN1Cc2ccccc2CN2C[C@@H](NC(=O)NC3CCOCC3)C[C@H]2C1 | -9.9 | -1.4
C=C1CCC[C@]2(C)C[C@H]3OC(=O)C(CN(C)Cc4ccccc4)[C@H]3CC12 (stereo not given in full) | 30.3* | 21.7
O=C(Cn1c(=O)n(CCC(=O)N2CCc3ccccc3C2)c(=O)c2ccccc21)NCc1ccccc1Cl | 52.7* | 49.1*
Cc1noc(-c2ccc(-n3ncc(C(=O)NCc4ccccc4F)c3C)nc2)n1 | 43.1* | 12.0
Cc1cc(C(=O)N[C@H]2[C@H](O)[C@H](O)C[C@@H]2c2ccccc2)c(C)o1 | -11.6 | -0.1
CCc1ccc(-c2nc(SCc3cc(=O)n4[nH]c(N)nc4n3)n[nH]2)cc1 | -2.1 | 17.8
COc1ccc(Nc2nc(NCc3ccccc3)c3nccnc3n2)cc1 | -12.1 | 36.9*
CCCCCC[C@@H](C)[C@H]1CC(=O)N[C@H](Cc2ccccc2)C(=O)N[C@H](C)C(=O)N[C@@H](CC(C)C)C(=O)O1 | 13.6 | -4.6
O=C(NCc1ccccc1)c1nc2n(n1)-c1ccccc1S(=O)(=O)N2 | 33.7* | 11.6
CCc1noc(-c2ccc(OCC(=O)Nc3cc(C)cc(C)c3)cc2)n1 | 43.8* | 10.2
CNC(=O)C1CN(C(=O)Nc2cccc(C)c2C)CC12CCCC2 (stereo not given) | -5.8 | -8.8
Cc1nc(-c2ccc(C(=O)N3CCC(C)CC3)cc2)no1 | -7.7 | -10.3
Cn1c(=O)c2c(C(=O)N3CCN(c4ccccc4F)CC3)cc(=O)n(C)c2n(C)c1=O | 14.1 | 1.2
O=c1ccc(-c2noc(-c3ccc4cc[nH]c4c3)n2)c[nH]1 | -272.5 | 11.3
COc1ccccc1-c1nc2c3c(C)c(C)n(CCCN(C)C)c3ncn2n1 | -92.3 | -10.9
CC1(O)CC(=O)c2c(cc3cc(O)cc(O)c3c2O)C1 (stereo not given) | -20.8 | 67.8*
CN1CC(=O)N(C2CCNC2)Cc2c(NCCc3ccccn3)ncnc21 (stereo not given) | i | -146.0
